PubChem BioAssay AID1963317 (National Center for Advancing Translational Sciences (NCATS), 2024)
Records with an inconclusive call do not appear. Calls of active or inactive are those of the source. Calls follow the shape of the full dose curve.

biological target: Tyrosine-protein kinase ABL1 (Homo sapiens) (UniProt P00519); test: ABL1 kinase (ABL1-N-HiBiT) enzymatic inhibition screen - Functional assay; settings: luminescence; series mostly up to 57.5 µM; activity change, negative = inhibition: at the top concentration
Sequence (P00519 whole entry, looked up): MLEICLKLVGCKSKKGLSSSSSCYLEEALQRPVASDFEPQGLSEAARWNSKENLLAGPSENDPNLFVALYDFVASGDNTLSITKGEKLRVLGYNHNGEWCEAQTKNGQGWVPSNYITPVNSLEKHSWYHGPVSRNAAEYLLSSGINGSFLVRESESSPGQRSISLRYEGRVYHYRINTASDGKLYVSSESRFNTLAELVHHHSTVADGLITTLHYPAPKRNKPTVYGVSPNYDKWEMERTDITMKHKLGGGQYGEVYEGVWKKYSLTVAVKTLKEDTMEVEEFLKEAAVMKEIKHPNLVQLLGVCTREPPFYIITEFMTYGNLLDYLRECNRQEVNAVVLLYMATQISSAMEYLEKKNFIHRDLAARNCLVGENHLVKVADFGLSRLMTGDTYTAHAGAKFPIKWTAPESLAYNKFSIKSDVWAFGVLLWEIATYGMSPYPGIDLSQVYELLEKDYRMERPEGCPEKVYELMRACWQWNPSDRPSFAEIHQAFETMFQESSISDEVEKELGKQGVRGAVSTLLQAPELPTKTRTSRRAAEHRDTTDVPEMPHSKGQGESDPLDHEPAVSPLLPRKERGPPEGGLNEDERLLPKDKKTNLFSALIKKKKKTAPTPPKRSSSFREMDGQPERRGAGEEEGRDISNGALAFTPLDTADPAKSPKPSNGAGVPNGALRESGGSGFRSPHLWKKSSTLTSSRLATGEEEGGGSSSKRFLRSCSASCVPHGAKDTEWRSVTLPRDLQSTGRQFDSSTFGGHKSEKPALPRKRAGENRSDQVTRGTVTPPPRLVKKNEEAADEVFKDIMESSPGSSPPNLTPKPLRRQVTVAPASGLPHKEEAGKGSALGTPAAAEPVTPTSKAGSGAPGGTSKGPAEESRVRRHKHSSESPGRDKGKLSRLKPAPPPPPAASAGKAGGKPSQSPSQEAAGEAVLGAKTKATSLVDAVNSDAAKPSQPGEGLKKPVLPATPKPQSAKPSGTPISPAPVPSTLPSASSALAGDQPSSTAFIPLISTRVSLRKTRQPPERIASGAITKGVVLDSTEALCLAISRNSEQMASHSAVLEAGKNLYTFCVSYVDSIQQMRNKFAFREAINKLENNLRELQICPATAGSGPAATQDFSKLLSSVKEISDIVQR
From the text: National Center for Advancing Translational Sciences (NCATS),
National Institute of Health (NIH), Maryland
Discovery and optimization of novel protein-binding ligands underlies many of the methods and applications of biology, drug discovery, clinical diagnostics, and environmental toxicology. Assays for detecting the interaction of, for example, a molecule with a macromolecular target also referred to here as the target of interest (TOI) is dependent on a compatible output technology. Depending on the nature and knowledge surrounding the TOI, whether a receptor, enzyme, regulatory subunit or scaffold, or a sequence-defined nucleic acid folded into a complex tertiary structure, assay strategies can vary widely.
Here we exploit ligand-biased changes in the structural dynamics of the target protein to control reporter alpha complementation allowing a non-competitive, non-functional, non-separation measure of ligand-target interaction.
Using a chemical library of >1,200 compounds enriched for scaffolds known to be associated with the inhibition of firefly luciferase (FLuc) activity (PubChem AIDs 2309) we first illustrate and compare the Structural Dynamics Response (SDR) assay vs. the standard functional FLuc enzyme assay (2). Secondly, we show the specificity and sensitivity of the SDR for the Abelson tyrosine kinase (ABL1) compared to the serine/threonine protein kinase A, using an enriched chemical library of 128 compounds selected, in part, for activity annotated with ABL1 kinase activity using the Pharos database (3).
(1) A. S. Dixon et al., NanoLuc Complementation Reporter Optimized for Accurate Measurement of Protein Interactions in Cells.
Chemistry & Biology, 19, 1060 - 1072 (2012).
(3) K. J. Kelleher et al., Pharos 2023: an integrated resource for the understudied human proteome. Nucleic Acids Res 51, D1405-D1416 (2023).
PROTOCOL TABLE (as described by Inglese J, Shamu CE and Guy RK. 2007)
SEQUENCE No. (e.g., 1, 2, 3, etc.); […] (e.g., C. elegans, Compounds, Incubation, Read, etc.); VALUE and DESCRIPTION.
1. Reagent. Dispense 4 uL ABL1-N-HiBiT enzyme per well at a final enzyme concentration of 10 nM in buffer with 87.5 uM ATP (functional assay) into columns 2-48 of four replicate Greiner 1536-well white, solid bottom high base, medium plates per assay. Dispense respective buffer without enzyme at 4 uL/well in column 1 of assay plates using BioRaptr 2.
2. Compounds. Library compounds added at 23 nL/well by pin transfer. DMSO neutral control and imatinib positive control added at 25 nL/well, transfer by Mosquito dispenser.
3. Incubation. Incubate enzyme and compounds at room temperature for 30 min, protected from light.
4. Reagent. (Functional assay) Transfer 25 nL of abltide peptide substrate to each well of four replicate kinase assay plates with Mosquito dispenser.
5. Incubation. (Functional assay) Kinase enzyme incubated with peptide substrate for 3 h at room temperature, protected from light.
6. Reagent. (Functional assay) Add 4 uL/well of Kinase-Glo Plus reagent (Promega) to kinase activity assay plates, in the presence of ATP.
7. Detector. (Functional assay) Luminescence measured using CCD-based camera (ViewLux) with settings as follows: Exposure, 1 sec; Gain, High; Speed, Slow; Binning, 2X.
Inglese J, Shamu CE and Guy RK, Reporting data from high throughput screening of small molecule libraries, Nature Chemical Biology, 2007, 3(8): 438-441. doi.org/10.1038/nchembio0807-438.

Compound | activity change, negative = inhibition | Potency
c1cc(-c2cc(C3CCNCC3)[nH]n2)ccn1 | 38.6% [at 28.8 µM] (inactive) | 
CCn1nc(C2CCN(C(=O)CCO)CC2)nc1-c1cnc(N)c(-c2nnc(C(C)(C)C)o2)n1 | 9.65% (inactive) | 
Cc1ccc(C(=O)Nc2ccc(CN3CCN(C)CC3)c(C(F)(F)F)c2)cc1C#Cc1cnc2[nH]ncc2c1 |  | 0.0112 µM (active)
C=CC(=O)N1CCC(Oc2cc3c(Nc4ccc(Cl)c(Cl)c4F)ncnc3cc2OC)CC1 | 5.31% (inactive) | 
Oc1ccc(-c2ccc(-c3cc(Nc4cccc(CNC5CC5)c4)n[nH]3)cc2)c(O)c1 | 19.9% (inactive) | 
O=S(=O)(/N=C/c1c(O)ccc2ccccc12)c1cccs1 | 36.2% (inactive) | 
c1ccc(-c2oc3ncnc(NC[C@@H]4CCCO4)c3c2-c2ccccc2)cc1 | -28.4% (inactive) | 
Cc1c(Cl)cccc1S(=O)(=O)Nc1nc(NCCc2ccccc2)nc2c1CN(Cc1ccccc1)CC2 | 39.5% (inactive) | 
Cc1cc(C)c(/C=C2\C(=O)Nc3ccccc32)[nH]1 | 33.1% (inactive) | 
FC(F)(F)c1ccc(/C=C/c2nc(COc3ccc(CCCCn4ccnn4)cc3)co2)cc1 | 44.5% (inactive) | 
CNS(=O)(=O)c1ccc2c(c1)/C(=C/c1[nH]c3c(c1CCCN1CCN(C)CC1)CCCC3)C(=O)N2 |  | 9.15 µM (active)
Cc1cccc(/C=N/Nc2cc(N3CCOCC3)nc(OCCc3ccccn3)n2)c1 | 42.5% [at 46 µM] (inactive) | 
C[C@@H]1CN(CC(=O)Nc2ccc3c(c2)Cc2cccc(-c4cc(=O)cc(N5CCOCC5)o4)c2S3)C[C@H](C)O1 | 36.8% (inactive) | 
COc1ccc(CNC(=O)Nc2ncc([N+](=O)[O-])s2)cc1 | 37.2% (inactive) | 
Cc1cc(-c2cc(O)ccc2Cl)cc2nnc(Nc3ccc(OCCN4CCCC4)cc3)nc12 |  | 0.0472 µM (active)
O=c1cc(N2CCOCC2)nc2c3ccccc3ccn12 | 42.2% (inactive) | 
CC(C)(C)n1nc(-c2cccc3ccccc23)c2c(N)ncnc21 | -16.6% (inactive) | 
COc1cc(N2CCN(C)CC2)ccc1Nc1nc(N)c(C(=O)c2c(Cl)cccc2Cl)s1 | 46.2% (inactive) | 
CCCCCCCCCCCCc1ccc(S(=O)(=O)Nc2nncs2)cc1 | 33.8% (inactive) | 
Cc1cc(Nc2ncc3cc(-c4c(Cl)cccc4Cl)c(=O)n(C)c3n2)ccc1F |  | 0.0375 µM (active)

Compound | activity change, negative = inhibition | Potency
Cc1nc2ccc(-n3ncc(C(=O)c4cc5ccccc5[nH]4)c3N)cc2[nH]1 | 10.1% (inactive) | 
c1ccc2c(-c3cnn4cc(-c5ccc(N6CCNCC6)cc5)cnc34)ccnc2c1 |  | 0.127 µM (active)
S=C(NCc1ccc2c(c1)OCO2)N1CCN(c2ncnc3c2oc2ccccc23)CC1 | 44.2% (inactive) | 
C=CC(=O)Nc1cccc(Oc2nc(Nc3ccc(N4CCN(C)CC4)cc3OC)ncc2Cl)c1 | 17.5% (inactive) | 
Cn1cc(-c2cc3c(N4CCN(c5ncc([C@@](C)(N)c6ccc(F)cc6)cn5)CC4)ncnn3c2)cn1 |  | 12.9 µM (active)
C[C@@H]1CCNC(=O)c2cc3ccc(C(=O)Nc4nc5ccccc5n4CCCN(C)C)cc3n21 | 44.9% (inactive) | 
O=C(Nc1ccc(OC(F)(F)F)cc1)c1sccc1NCc1ccnc2ccccc12 | 42.3% (inactive) | 
CC[C@@](C)(Nc1ccnc(-c2c[nH]c3ncccc23)n1)C(=O)NCC(F)(F)F |  | 7.06 µM (active)
Cc1ccc(-n2nc(C(C)(C)C)cc2NC(=O)NCc2cc(F)ccc2Oc2ccc3c(cnn3CCO)c2)cc1 |  | 1.26 µM (active)
CCCS(=O)(=O)Nc1ccc(F)c(C(=O)c2c[nH]c3ncc(Cl)cc23)c1F | 24.1% (inactive) | 
NC1(C(=O)N[C@@H](CCO)c2ccc(Cl)cc2)CCN(c2ncnc3[nH]ccc23)CC1 | 27.4% (inactive) | 
Cc1[nH]nc2ncc(C(=O)N3CCC[C@H]3c3ccc(Cl)cc3)cc12 | 19.8% (inactive) | 
CCCCNc1ncc2c(-c3ccc(S(=O)(=O)N4CCOCC4)cc3)nn(C3CCC(O)CC3)c2n1 (stereo not given) |  | 7.48 µM (active)
Nc1nc(Nc2ccc(S(N)(=O)=O)cc2)n(C(=S)Nc2c(F)cccc2F)n1 |  | 4.72 µM (active)
COc1cc2ncnc(Oc3cccc(NC(=O)Nc4cc(C(C)(C)C(F)(F)F)on4)c3)c2cc1OC |  | 2.5 µM (active)
Cn1ncc(NC(=O)c2nc(-c3c(F)cccc3F)sc2N)c1N1CC[C@@H](N)[C@H](F)CC1 | 37.9% (inactive) | 
CCN1/C(=C\C(C)=O)Sc2ccc(OC)cc21 | 37.8% (inactive) | 
COc1cc(N2CCC(N3CCN(C)CC3)CC2)ccc1Nc1ncc(Cl)c(Nc2ccccc2P(C)(C)=O)n1 |  | 9.15 µM (active)
CN1CCN(CCOc2cc(OC3CCOCC3)c3c(Nc4c(Cl)ccc5c4OCO5)ncnc3c2)CC1 |  | 0.217 µM (active)
NC1CCC(Nc2nc(Nc3ccc(C(=O)N4CCCCC4)cc3)c3ncn(-c4cccc(F)c4)c3n2)CC1 (stereo not given) |  | 3.97 µM (active)
